# How the values were obtained:
# PIP5K2C = test system: T1, PIP5K2C
# T1 construct: gene PIP4K2C
# PIK4CB = test system: T2, PIK4CB
# T2 construct: gene PI4KB
# PKAC-alpha = test system: T3, PKAC-alpha
# T3 construct: gene PRKACA
# PKAC-beta = test system: T4, PKAC-beta
# T4 construct: gene PRKACB
# 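Note: kd values determined as follow-up on hits from a single-replicate KINOMEscan panel screen.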
structure (smiles),measurement,setting,value
Nc1nc(-c2ccccn2)c(-c2ccnc3ccccc23)s1 [GW548057],Kd,PIP5K1C,> 10 µM
CCc1nc(-c2cccc(C)c2)c(-c2ccnc(NC(=O)c3ccccc3)c2)s1,Kd,PIP5K2C,4100 nM
O=C(Nc1ccccc1F)NC1CCN(c2ccnc(Nc3ccc(F)cc3)n2)C1 (stereo not shown) [GSK1379722],Kd,PIK4CB,> 10 µM
CN1CCC(n2cnc(-c3ccc(F)cc3)c2-c2ccnc(NC3CCNCC3)n2)CC1 [SB-229482],Kd,PIP5K2C,220 nM
O=C(c1ccc(-c2cc(-c3c[nH]nc3-c3ccccn3)ccn2)cc1)N1CCCC1 [GW792479],Kd,PIM1,> 10 µM
same,Kd,PIP5K2C,21 nM
CNc1nccc(-c2c(-c3ccc(F)cc3)ncn2C2CCN(C)CC2)n1 [SB-222903],Kd,PIP5K2C,39 nM
COc1cc2c(Nc3cccc(NC(=O)c4ccccc4)c3)ncnc2cc1OCCCN1CCOCC1 [GSK223810],Kd,PKAC-alpha,> 10 µM
CSc1nn2c(=O)cc(N3CCOCC3)nc2n1Cc1cccc(Cl)c1Cl [GSK2347225],Kd,PIK3CD,240 nM
CC(C)(C)c1ccc(-n2cnc3c(N)ncnc32)cc1 [SKF-97263],Kd,PIK3CG,2400 nM
C[C@@H]1CCN(C(=O)CO)C[C@@H]1N(C)c1ncnc2[nH]ccc12,Kd,PKAC-beta,> 10 µM
same,Kd,PKMYT1,> 10 µM
CNc1nccc(-c2c(-c3ccc(F)cc3)ncn2CCCN2CCOCC2)n1 [SB-222516],Kd,PIM3,> 10 µM

# Reference: publication PMC5540273 (PLoS ONE, 2017)
